Source: PubChem
Shown are actives, neighbours in structure and some others; about 7.9% of the full set was active somewhere.
Shh pathway inh: Hedgehog pathway signaling inhibitors, primary screen, luminescence, Shh-LIGHT2 cells, Gli-luciferase | inhibition, % (no concentration beside the values) | actives 2.1% (n = 22,000) | Shh-LIGHT2 Gli-luciferase reporter, 30 h | AID 2313, 2010;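 active = mean inhibition across valid replicates above about 65%, limit read from the data; inconclusive = mean under the limit, yet half or more replicates past it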;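 also: pathway switched on by Shh-conditioned medium diluted 1 in 25 in low serum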
NOMO-1 viab: NOMO-1 AML cell viability reduction, primary screen, STK33 inhibitor project, CellTiter-Glo luminescence; NOMO-1 AML viability, 72 h; actives 7.5% (n = 37,000); inhibition, % (test concentration not listed); in the data active = inhibition above about 80%; inconclusive = no clear call, values can overlap the other calls
PD-1 reversal: activators reversing PD-1 mediated T-cell inhibition, primary screen, luminescence, primary human CD4 T cells, PD-L1 beads; CellTiter-Glo 96 h; activation, % (no concentration beside the values); 29,000 tested, under 10 active; AID 2316, 2010; call rule not given here;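 also: 0% = median vehicle wells and 100% = positive control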
MITF inh: inhibitors of MITF, primary screen, MITF inhibitor project, cell-based, luminescence. inhibition, % (test concentration not listed). actives 0.28% (n = 37,000). TRPM1 promoter luciferase, 24 h. AID 2240, 2010; in the data active = inhibition above about 85%; inconclusive = no clear call, values can overlap the other calls; inactive = below about 68%;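 also: human melanocyte line stably carrying TRPM1 promoter luciferase reporter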
Numbers without * were called inactive; ? = inconclusive; nt = no result given; ! = a repeat was not active.

SMILES | Shh pathway inh | NOMO-1 viab | PD-1 reversal | MITF inh
Cc1ccc(S(=O)(=O)Nc2ccc3c(c2)C(=O)N([C@@H](C)CO)C[C@H](C)[C@@H](CN(C)Cc2ccc(C(=O)Nc4ccccc4N)cc2)O3)cc1 | nt | 65 | -2 | 29
Cc1ccc(F)cc1NC(=O)CSc1nnnn1-c1ccccc1 | nt | 21 | nt | 3
C[C@H](CO)N1C[C@H](C)[C@H](CN(C)Cc2ccc(C(=O)Nc3ccccc3N)cc2)Oc2c(NC(=O)C3CCCCC3)cccc2C1=O | nt | 127* | -2 | -13
N#C/C(=N\O)C(=O)c1ccco1 | -22 | 12 | 1 | -6
C[C@H]1CN([C@@H](C)CO)C(=O)c2cc(NC(=O)Nc3ccc(C(F)(F)F)cc3)ccc2O[C@H]1CN(C)Cc1ccc(Oc2ccccc2)cc1 | 30 | 83* | -5 | 10
C[C@@H]1CN([C@@H](C)CO)C(=O)c2cccc(NC(=O)Nc3ccc4c(c3)OCO4)c2O[C@@H]1CN(C)Cc1ccc(-c2ccccc2)cc1 | 45 | 116* | -5 | -8
COC(=O)c1ccc(Cl)c(NC(=O)CN(c2ccccc2Br)S(C)(=O)=O)c1 | nt | 95* | 1 | 8
COC(=O)COc1cccc(NC(=O)c2ccccc2Cl)c1 | nt | 119* | nt | 11
COc1cc(=O)oc([C@@]2(C)O[C@H]2/C(C)=C\C(C)=C\[C@@]2(C)O[C@@H](C)[C@]3(C)OC23)c1C (stereo partly specified) | 58 | 74 | -5 | 75
C[C@H]1CN([C@@H](C)CO)C(=O)Cc2cc(NS(=O)(=O)c3cccs3)ccc2O[C@@H]1CN(C)Cc1ccc(C(=O)Nc2ccccc2N)cc1 | nt | 45 | 0 | -18
COc1ccc(OC)c(C2C(C(=O)c3ccco3)C(=O)C(=O)N2Cc2cccnc2)c1 (stereo unspecified) | nt | 38 | 1 | 4
C=C[C@]1(C)C[C@H](O)[C@H]2C(=C)C(=O)O[C@@H]2[C@H]1C(=C)CO | -10 | 53 | -1 | 0
Clc1ccc(COC(Cn2ccnc2)c2ccc(Cl)cc2Cl)c(Cl)c1 (stereo unspecified) | 65*! | 28 | nt | 11
Cc1ccc(S(=O)(=O)N(C)C[C@H]2Oc3ccc(NC(=O)Nc4ccc(C(F)(F)F)cc4)cc3CC(=O)N([C@H](C)CO)C[C@H]2C)cc1 | 7 | 115* | -3 | 23
O=C(CN1CCN(S(=O)(=O)c2cccc([N+](=O)[O-])c2)CC1)Nc1ccc(F)cc1 | nt | 16 | nt | 4
C[C@H]1CN([C@@H](C)CO)C(=O)c2cc(NC(=O)Nc3cccc4ccccc34)ccc2O[C@@H]1CN(C)C(=O)Nc1ccc(C(F)(F)F)cc1 | -45 | 86* | -5 | 32
CN(C)C1=NC(C(F)(F)F)(C(F)(F)F)N=C(c2ccccc2)O1 | -27 | -6 | 0 | -8
C[C@H]1CN([C@@H](C)CO)C(=O)c2cc(NC(=O)Nc3ccc(C(F)(F)F)cc3)ccc2O[C@@H]1CN(C)C(=O)Nc1ccc(C(F)(F)F)cc1 | 10 | 122* | -3 | 18
C[C@H]1CN([C@@H](C)CO)C(=O)c2cc(NS(=O)(=O)c3ccccc3)ccc2O[C@@H]1CN(C)Cc1ccc(Oc2ccccc2)cc1 | 20 | 68 | -4 | 19
CNc1ccccc1C(=O)N1CCc2c([nH]c3ccccc23)C1=O | 21 | 95* | nt | -13
COc1ccc(S(=O)(=O)Nc2cccc3c2O[C@@H](CN(C)C(=O)NC2CCCCC2)[C@@H](C)CN([C@H](C)CO)C3=O)cc1 | 66* | 114* | -2 | 32
O=C1CSC(=S)N1CCc1ccc(Cl)cc1 | 6 | 113* | 0 | 9
Cc1ccc(S(=O)(=O)N(C)C[C@@H]2Oc3c(NC(=O)C4CCCCC4)cccc3C(=O)N([C@@H](C)CO)C[C@H]2C)cc1 | -16 | 21 | nt | 0
C[C@@H]1CN([C@@H](C)CO)C(=O)c2cccc(NC(=O)Nc3ccc(F)cc3)c2O[C@H]1CN(C)Cc1ccccc1 | -9 | 102* | -6 | 34
O=C(Nc1ccc(Cl)c(C(F)(F)F)c1)C(=S)NCc1ccco1 | 37 | 67 | 0 | -68
SMILES | Shh pathway inh | NOMO-1 viab | PD-1 reversal | MITF inh
C[C@H](CO)N1C[C@H](C)[C@H](CN(C)S(=O)(=O)c2ccccc2)Oc2c(NC(=O)c3nc4ccccc4s3)cccc2C1=O | 2 | 88* | -4 | 23
C[C@@H]1CN([C@H](C)CO)C(=O)Cc2cc(NC(=O)Nc3ccc(C(F)(F)F)cc3)ccc2O[C@H]1CN(C)Cc1ccc(Cl)c(Cl)c1 | -15 | 31 | 1 | -1
CC1=CC(c2ccoc2)c2c(oc(N)c(C#N)c2=O)S1 (stereo unspecified) | 9 | 26 | 0 | -7
COc1cc(C(=O)Nc2cccc(-c3nc4ncccc4o3)c2)cc(OC)c1OC | nt | 34 | nt | -41
C/C(=C/COc1c(OC2OC(CO)C(O)C(O)C2O)ccc2ccc(=O)oc12)CO (stereo unspecified) | -14 | 13 | 0 | -6
O=C(CSc1nc2cc(Cl)ccc2s1)Nc1ccc2c(c1)OCCO2 | nt | -11 | 1 | -33
COc1ccc(-c2cc(=O)c3c(O)cc(O)cc3o2)cc1 | -11 | -4 | nt | -24
C[C@H](CO)N1C[C@H](C)[C@@H](CN(C)Cc2ccc(C(=O)Nc3ccccc3N)cc2)Oc2c(cccc2N(C)C)C1=O | nt | 44 | 1 | -12
N=C1S/C(=C/c2ccco2)C(=O)N1c1nccs1 | 53 | 37 | -7 | -18
CCOC(=O)C1=NNCC1C(=O)OCC (stereo unspecified) | nt | 96* | 1 | 13
COc1ccc(NC(=O)CSc2ncnc3scc(-c4ccccc4)c23)c([N+](=O)[O-])c1 | nt | 7 | -1 | 2
COc1ccc(CCC(=O)CCc2ccc(OC)cc2)cc1 | -33 | 16 | -1 | -12
C[C@H](CO)N1C[C@H](C)[C@H](CN(C)Cc2ccc(C(=O)Nc3ccccc3N)cc2)Oc2ccc(NS(C)(=O)=O)cc2CC1=O | nt | 129* | -1 | 15
CC(=O)Oc1ccc2occ(C(=O)c3ccc(Br)s3)c2c1 | -27 | 41 | -1 | -22
O=S(=O)(c1ccc(Br)cc1)N1CCCCCC1 | -10 | 41 | -1 | 0
Cc1ccc(NC(=O)c2ccc3c(=O)n(Cc4ccco4)c(=S)[nH]c3c2)cc1Cl | 42 | 121* | -1 | -7
COc1ccc(OCc2nc3ccccc3n2Cc2ccccc2F)cc1 | nt | 14 | -3 | 5
Cc1ccc(S(=O)(=O)N(C)C[C@@H]2Oc3ccc(NC(=O)Nc4ccc5c(c4)OCO5)cc3CC(=O)N([C@H](C)CO)C[C@H]2C)cc1 | -21 | -4 | -2 | 2
Cc1ccc(C(=O)O)cc1NC(=O)CCN1C(=O)c2ccccc2C1=O | nt | 0 | nt | -4
C[C@H](CO)N1C[C@H](C)[C@H](CN(C)Cc2ccc(Oc3ccccc3)cc2)Oc2c(NC(=O)Nc3ccc4c(c3)OCO4)cccc2C1=O | 16 | 116* | -3 | 3
C[C@@H]1CN([C@@H](C)CO)C(=O)c2cccc(NC(=O)Nc3ccc4c(c3)OCO4)c2O[C@H]1CN(C)Cc1ccc(Cl)c(Cl)c1 | 12 | 102* | -7 | 41
CS(=O)c1sc(C(=O)OCc2ccccc2)c2c1C(=O)CC(C)(C)C2 (stereo unspecified) | nt | 116* | -7 | 78
